± gives the standard deviation of the averaged measurements. Of roughly 5,400 targets only a part is listed; those with the largest changes were picked by preference.
Compound: Nc1nc2c(ncn2[C@@H]2O[C@H](COP(=O)(O)OP(=O)(O)OP(=O)(O)O)[C@@H](O)[C@H]2O)c(=O)[nH]1 [guanosine triphosphate]
Test: NP40-soluble protein abundance relative to vehicle (solubility fold change) (ratio); higher = more soluble protein in presence of GTP
Summary of the method: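 Each value is a fold change relative to the detergent-processed vehicle, calculated per replicate from vsn-normalised intensities. Jurkat crude lysate received eight concentrations (0.1 to 10 mM) for 10 min at room temperature and 3 min at 37 °C, then was solubilised in 0.8% NP40 with benzonase (60 min, 4 °C). The ultracentrifuged supernatant was TMT-labelled and run by LC-MS/MS in three independent experiments.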

Chain of UniProt P01137 (P01137 whole entry): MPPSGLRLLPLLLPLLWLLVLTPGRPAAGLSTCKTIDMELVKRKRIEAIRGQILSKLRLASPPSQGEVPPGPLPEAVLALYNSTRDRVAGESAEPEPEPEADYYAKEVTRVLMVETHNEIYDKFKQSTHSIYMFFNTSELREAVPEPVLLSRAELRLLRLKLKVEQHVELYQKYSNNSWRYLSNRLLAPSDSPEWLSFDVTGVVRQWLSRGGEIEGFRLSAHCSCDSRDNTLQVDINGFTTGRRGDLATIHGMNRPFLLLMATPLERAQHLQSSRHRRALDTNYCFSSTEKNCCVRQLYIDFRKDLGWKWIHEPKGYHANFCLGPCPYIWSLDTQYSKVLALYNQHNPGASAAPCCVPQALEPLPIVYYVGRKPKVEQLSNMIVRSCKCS
Chain of UniProt O60281 (O60281 whole entry, one chain of several): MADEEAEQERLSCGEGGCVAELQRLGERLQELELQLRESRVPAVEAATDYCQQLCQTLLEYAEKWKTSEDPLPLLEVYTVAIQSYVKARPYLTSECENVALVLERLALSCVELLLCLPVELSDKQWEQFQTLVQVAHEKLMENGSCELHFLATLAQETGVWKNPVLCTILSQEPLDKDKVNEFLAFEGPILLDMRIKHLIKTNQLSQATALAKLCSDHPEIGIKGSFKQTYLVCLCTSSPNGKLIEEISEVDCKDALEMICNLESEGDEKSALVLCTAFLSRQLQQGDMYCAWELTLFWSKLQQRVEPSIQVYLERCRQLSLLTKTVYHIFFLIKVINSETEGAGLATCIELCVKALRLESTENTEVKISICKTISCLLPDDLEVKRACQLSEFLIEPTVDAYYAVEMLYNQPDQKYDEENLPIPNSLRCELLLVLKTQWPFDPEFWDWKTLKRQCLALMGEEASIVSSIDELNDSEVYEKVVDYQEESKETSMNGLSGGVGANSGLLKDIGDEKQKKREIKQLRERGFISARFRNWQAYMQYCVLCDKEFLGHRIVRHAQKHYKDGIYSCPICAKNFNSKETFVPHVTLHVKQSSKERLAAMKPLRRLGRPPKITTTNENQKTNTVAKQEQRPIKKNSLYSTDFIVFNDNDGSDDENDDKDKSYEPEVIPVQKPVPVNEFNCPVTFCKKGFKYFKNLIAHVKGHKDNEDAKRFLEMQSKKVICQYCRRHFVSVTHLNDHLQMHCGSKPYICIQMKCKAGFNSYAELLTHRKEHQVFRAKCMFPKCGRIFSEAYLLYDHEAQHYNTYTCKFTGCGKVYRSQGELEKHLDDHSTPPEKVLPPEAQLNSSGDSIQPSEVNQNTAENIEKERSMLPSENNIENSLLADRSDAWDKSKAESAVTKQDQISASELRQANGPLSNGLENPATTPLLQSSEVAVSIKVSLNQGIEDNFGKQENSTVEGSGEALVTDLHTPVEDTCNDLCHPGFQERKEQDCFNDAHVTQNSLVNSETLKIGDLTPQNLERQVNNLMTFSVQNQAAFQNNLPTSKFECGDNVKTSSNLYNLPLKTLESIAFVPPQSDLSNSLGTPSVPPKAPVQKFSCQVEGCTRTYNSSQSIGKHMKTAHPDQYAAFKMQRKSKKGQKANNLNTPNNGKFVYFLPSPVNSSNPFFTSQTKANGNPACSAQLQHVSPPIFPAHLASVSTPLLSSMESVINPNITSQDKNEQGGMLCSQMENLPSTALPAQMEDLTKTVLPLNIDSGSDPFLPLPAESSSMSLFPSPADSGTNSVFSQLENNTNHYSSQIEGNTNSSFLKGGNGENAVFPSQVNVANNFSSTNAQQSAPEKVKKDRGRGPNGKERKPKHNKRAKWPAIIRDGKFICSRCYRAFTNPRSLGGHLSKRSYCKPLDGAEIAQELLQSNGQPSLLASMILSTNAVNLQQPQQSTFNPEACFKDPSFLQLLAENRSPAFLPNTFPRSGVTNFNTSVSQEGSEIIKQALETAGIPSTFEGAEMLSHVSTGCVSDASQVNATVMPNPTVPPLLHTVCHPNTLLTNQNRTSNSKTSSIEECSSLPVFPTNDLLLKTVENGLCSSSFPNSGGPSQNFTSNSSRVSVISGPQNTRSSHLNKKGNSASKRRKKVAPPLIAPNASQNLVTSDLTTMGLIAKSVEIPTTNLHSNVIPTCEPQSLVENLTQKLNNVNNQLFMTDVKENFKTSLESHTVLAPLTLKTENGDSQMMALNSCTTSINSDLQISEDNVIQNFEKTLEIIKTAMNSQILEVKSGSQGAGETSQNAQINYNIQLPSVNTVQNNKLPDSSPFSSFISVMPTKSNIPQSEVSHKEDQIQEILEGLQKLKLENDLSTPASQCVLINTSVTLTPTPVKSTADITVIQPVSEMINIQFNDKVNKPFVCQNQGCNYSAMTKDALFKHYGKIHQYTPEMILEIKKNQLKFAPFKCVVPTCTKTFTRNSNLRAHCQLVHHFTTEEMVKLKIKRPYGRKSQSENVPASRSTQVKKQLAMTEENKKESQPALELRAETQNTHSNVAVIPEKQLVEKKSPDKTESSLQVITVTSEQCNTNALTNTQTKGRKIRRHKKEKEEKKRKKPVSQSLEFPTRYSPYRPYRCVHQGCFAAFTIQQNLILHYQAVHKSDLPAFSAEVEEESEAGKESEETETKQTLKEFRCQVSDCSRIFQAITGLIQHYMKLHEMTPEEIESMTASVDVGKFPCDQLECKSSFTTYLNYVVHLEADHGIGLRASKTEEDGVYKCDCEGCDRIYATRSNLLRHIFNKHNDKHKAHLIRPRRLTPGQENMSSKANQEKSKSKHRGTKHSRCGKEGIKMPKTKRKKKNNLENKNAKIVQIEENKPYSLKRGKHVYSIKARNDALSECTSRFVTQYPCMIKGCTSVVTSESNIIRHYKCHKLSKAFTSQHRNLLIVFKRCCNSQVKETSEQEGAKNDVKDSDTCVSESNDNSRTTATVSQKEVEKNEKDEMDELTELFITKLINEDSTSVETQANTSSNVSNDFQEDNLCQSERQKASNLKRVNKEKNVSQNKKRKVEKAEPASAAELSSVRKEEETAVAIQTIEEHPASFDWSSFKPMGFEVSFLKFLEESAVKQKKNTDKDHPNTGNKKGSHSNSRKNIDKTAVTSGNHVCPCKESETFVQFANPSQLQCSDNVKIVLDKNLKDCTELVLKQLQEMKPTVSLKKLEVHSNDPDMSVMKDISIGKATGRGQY
Chain of UniProt P25705 (P25705 whole entry): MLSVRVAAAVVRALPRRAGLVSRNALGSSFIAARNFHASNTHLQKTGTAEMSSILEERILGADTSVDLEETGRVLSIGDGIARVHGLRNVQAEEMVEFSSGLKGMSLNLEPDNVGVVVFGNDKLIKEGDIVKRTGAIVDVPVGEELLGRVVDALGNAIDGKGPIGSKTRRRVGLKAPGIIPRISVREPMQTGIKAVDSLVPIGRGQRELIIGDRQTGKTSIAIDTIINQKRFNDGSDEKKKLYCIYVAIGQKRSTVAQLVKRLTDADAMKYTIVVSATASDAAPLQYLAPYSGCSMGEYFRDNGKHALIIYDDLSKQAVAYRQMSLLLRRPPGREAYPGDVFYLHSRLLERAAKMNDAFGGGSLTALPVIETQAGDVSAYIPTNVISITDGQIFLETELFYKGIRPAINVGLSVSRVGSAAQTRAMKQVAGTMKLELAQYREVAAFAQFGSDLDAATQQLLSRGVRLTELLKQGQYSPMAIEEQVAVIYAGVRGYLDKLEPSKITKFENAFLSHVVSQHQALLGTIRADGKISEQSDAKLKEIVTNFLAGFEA
Chain of UniProt P37198 (P37198 whole entry): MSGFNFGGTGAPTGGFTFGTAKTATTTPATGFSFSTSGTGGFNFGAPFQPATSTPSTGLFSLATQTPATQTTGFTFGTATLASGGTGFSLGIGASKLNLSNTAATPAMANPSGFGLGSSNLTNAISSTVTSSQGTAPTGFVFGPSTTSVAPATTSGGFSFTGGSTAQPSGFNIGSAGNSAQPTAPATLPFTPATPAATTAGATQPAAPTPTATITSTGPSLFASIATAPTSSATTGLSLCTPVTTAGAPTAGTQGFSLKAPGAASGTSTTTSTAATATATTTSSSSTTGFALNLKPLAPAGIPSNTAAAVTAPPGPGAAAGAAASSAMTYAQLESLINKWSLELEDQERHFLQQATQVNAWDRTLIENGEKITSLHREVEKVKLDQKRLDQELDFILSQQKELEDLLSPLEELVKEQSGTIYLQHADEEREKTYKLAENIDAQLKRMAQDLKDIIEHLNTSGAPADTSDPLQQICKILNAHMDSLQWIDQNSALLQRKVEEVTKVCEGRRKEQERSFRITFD
Chain of UniProt P05114 (P05114 whole entry): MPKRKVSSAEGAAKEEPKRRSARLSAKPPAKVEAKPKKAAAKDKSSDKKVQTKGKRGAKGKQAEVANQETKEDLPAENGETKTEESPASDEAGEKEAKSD
Chain of UniProt P54578 (P54578 whole entry): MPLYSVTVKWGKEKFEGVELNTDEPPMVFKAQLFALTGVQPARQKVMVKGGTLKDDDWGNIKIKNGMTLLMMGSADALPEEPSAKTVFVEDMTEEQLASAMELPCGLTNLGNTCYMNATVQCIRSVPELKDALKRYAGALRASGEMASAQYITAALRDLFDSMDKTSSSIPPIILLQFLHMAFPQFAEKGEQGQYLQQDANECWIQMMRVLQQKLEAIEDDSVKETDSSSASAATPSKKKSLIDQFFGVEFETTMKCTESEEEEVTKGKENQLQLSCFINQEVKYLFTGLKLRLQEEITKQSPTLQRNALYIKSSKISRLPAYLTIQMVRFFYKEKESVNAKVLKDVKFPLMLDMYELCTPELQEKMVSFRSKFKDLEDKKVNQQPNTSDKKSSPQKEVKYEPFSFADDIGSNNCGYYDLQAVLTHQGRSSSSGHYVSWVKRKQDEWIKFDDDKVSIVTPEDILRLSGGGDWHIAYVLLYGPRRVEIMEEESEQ
Chain of UniProt O75822 (O75822 whole entry): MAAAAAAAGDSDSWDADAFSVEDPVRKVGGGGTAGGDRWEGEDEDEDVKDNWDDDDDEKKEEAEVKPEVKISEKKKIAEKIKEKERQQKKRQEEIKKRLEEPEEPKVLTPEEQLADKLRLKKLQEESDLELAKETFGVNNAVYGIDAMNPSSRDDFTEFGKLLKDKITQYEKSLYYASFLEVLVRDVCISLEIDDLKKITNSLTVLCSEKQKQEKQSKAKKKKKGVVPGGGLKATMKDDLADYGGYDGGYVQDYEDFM

Target	NP40-soluble protein abundance (concentration: 0.1mM)	NP40-soluble protein abundance (concentration: 0.5mM)	NP40-soluble protein abundance (concentration: 1mM)	NP40-soluble protein abundance (concentration: 2mM)	NP40-soluble protein abundance (concentration: 4mM)	NP40-soluble protein abundance (concentration: 6mM)	NP40-soluble protein abundance (concentration: 8mM)	NP40-soluble protein abundance (concentration: 10mM)
UniProt P26368|P26368-2	1.21 ± 0.06	1.64 ± 0.23	1.67 ± 0.25	1.69 ± 0.25	1.7 ± 0.29	1.75 ± 0.25	1.73 ± 0.29	1.71 ± 0.26
NUDT2 (UniProt P50583)	0.93 ± 0.17	0.902 ± 0.14	0.884 ± 0.15	0.877 ± 0.15	1.8 ± 0.49	1.24 ± 0.23	1.48 ± 0.34	1.16 ± 0.26
EEF2K (UniProt O00418)	0.988 ± 0.074	1.01 ± 0.058	0.944 ± 0.02	0.954 ± 0.044	0.913 ± 0.028	0.951 ± 0.052	0.949 ± 0.068	0.941 ± 0.039
J3QTA6|Q9BRQ6 (UniProt Q9BRQ6)	1 ± 0.084	1.01 ± 0.083	1.12 ± 0.14	1.15 ± 0.054	1.15 ± 0.09	1.16 ± 0.062	1.22 ± 0.12	1.26 ± 0.21
UniProt P11388|P11388-2|P11388-3|P11388-4	1.06 ± 0.054	1.14 ± 0.036	1.2 ± 0.022	1.43 ± 0.052	1.73 ± 0.1	1.94 ± 0.16	2.01 ± 0.18	2.12 ± 0.15
NUDT21 (UniProt O43809)	1.11 ± 0.12	1.39 ± 0.12	1.64 ± 0.21	1.86 ± 0.31	2.02 ± 0.39	2.04 ± 0.35	1.97 ± 0.25	2.07 ± 0.44
UniProt O95644|O95644-10|O95644-11|O95644-2|O95644-3|O95644-4|O95644-5|O95644-6|O95644-8	1.01 ± 0.2	1.07 ± 0.094	1.25 ± 0.18	1.37 ± 0.17	1.31 ± 0.29	1.34 ± 0.19	1.17 ± 0.053	1.34 ± 0.3
PARP1 (UniProt P09874)	1.02 ± 0.026	1.05 ± 0.034	1.05 ± 0.033	1.15 ± 0.052	1.31 ± 0.069	1.43 ± 0.054	1.47 ± 0.043	1.5 ± 0.028
UniProt P13051|P13051-2	0.9724 ± 0.0086	0.946 ± 0.019	0.944 ± 0.073	0.91 ± 0.062	0.886 ± 0.075	0.892 ± 0.07	0.893 ± 0.036	0.863 ± 0.1
NUP62 (UniProt P37198)	0.8692 ± 0.0052	0.889 ± 0.025	1.01 ± 0.021	0.955 ± 0.038	0.988 ± 0.064	1.06 ± 0.053	1.08 ± 0.052	1.19 ± 0.047
TGFB1 (UniProt P01137)	0.926 ± 0.072	1.02 ± 0.11	0.908 ± 0.091	0.961 ± 0.092	0.987 ± 0.055	0.958 ± 0.088	0.896 ± 0.11	0.968 ± 0.14
UniProt O75822|O75822-2	0.856 ± 0.038	0.825 ± 0.074	0.908 ± 0.09	0.954 ± 0.098	1.07 ± 0.17	1.32 ± 0.22	1.4 ± 0.3	1.77 ± 0.39
J3KQL8|Q9BQE5 (UniProt Q9BQE5)	0.987 ± 0.019	1.01 ± 0.041	0.984 ± 0.054	0.956 ± 0.058	0.917 ± 0.044	0.982 ± 0.05	0.957 ± 0.045	0.928 ± 0.051
UniProt O43665|O43665-2|O43665-3	0.802 ± 0.079	0.748 ± 0.035	0.872 ± 0.14	0.865 ± 0.068	0.791 ± 0.038	0.837 ± 0.034	0.79 ± 0.089	0.909 ± 0.14
K7EPN2|P22830|P22830-2 (UniProt P22830)	1.06 ± 0.013	1.06 ± 0.034	0.972 ± 0.015	0.945 ± 0.055	0.958 ± 0.039	0.939 ± 0.03	0.928 ± 0.043	0.885 ± 0.05
PPIF (UniProt P30405)	0.881 ± 0.08	0.902 ± 0.067	0.863 ± 0.064	0.876 ± 0.078	0.853 ± 0.091	0.868 ± 0.087	0.836 ± 0.11	0.887 ± 0.079
ANXA5 (UniProt P08758)	0.882 ± 0.07	0.908 ± 0.054	0.878 ± 0.077	0.854 ± 0.076	0.819 ± 0.073	0.843 ± 0.089	0.794 ± 0.081	0.809 ± 0.085
J3KNV1|O60281|O60281-2 (UniProt O60281)	1.06 ± 0.041	1.05 ± 0.095	1.12 ± 0.066	1.09 ± 0.13	1.02 ± 0.051	1.04 ± 0.15	1.07 ± 0.057	1.05 ± 0.036
UniProt O94906|O94906-2	1.06 ± 0.055	1.17 ± 0.086	1.26 ± 0.17	1.42 ± 0.27	1.66 ± 0.44	1.91 ± 0.46	2.23 ± 0.58	2.34 ± 0.6
HMGN1 (UniProt P05114)	1.26 ± 0.29	1.29 ± 0.33	1.39 ± 0.48	1.52 ± 0.48	1.34 ± 0.34	1.83 ± 0.67	1.66 ± 0.36	1.8 ± 0.33
GLRX3 (UniProt O76003)	0.92 ± 0.052	0.946 ± 0.058	0.934 ± 0.068	0.882 ± 0.088	0.864 ± 0.075	0.885 ± 0.085	0.885 ± 0.035	0.871 ± 0.081
UniProt P54578|P54578-2	0.975 ± 0.029	0.998 ± 0.021	0.935 ± 0.027	0.922 ± 0.013	0.903 ± 0.026	0.897 ± 0.02	0.895 ± 0.038	0.876 ± 0.046
XPO1 (UniProt O14980)	1.01 ± 0.027	1.02 ± 0.033	0.936 ± 0.022	0.926 ± 0.072	0.916 ± 0.054	0.918 ± 0.033	0.882 ± 0.023	0.848 ± 0.044
GSTM2 (UniProt P28161)	1.03 ± 0.058	0.947 ± 0.051	1 ± 0.1	0.976 ± 0.085	0.956 ± 0.1	0.932 ± 0.11	0.886 ± 0.091	0.899 ± 0.12
UniProt O75400|O75400-2|O75400-3	1.02 ± 0.05	1.11 ± 0.036	1.23 ± 0.083	1.25 ± 0.076	1.37 ± 0.21	1.52 ± 0.24	1.81 ± 0.37	1.89 ± 0.41
UniProt P09651|P09651-2	1.03 ± 0.067	1.11 ± 0.082	1.17 ± 0.11	1.16 ± 0.065	1.16 ± 0.08	1.22 ± 0.089	1.3 ± 0.22	1.25 ± 0.16
UniProt P06239|P06239-3	1.013 ± 0.0087	1.04 ± 0.034	0.994 ± 0.022	1 ± 0.032	1 ± 0.023	0.963 ± 0.015	0.929 ± 0.026	0.919 ± 0.039
UniProt P25705|P25705-2	0.981 ± 0.022	1.04 ± 0.057	0.998 ± 0.062	1.01 ± 0.087	0.986 ± 0.088	1.03 ± 0.11	1.01 ± 0.11	0.995 ± 0.098
P39880-3|Q13948|Q13948-2|P39880 (UniProt Q13948+P39880)	0.948 ± 0.035	0.948 ± 0.058	1.01 ± 0.049	0.978 ± 0.063	1.01 ± 0.054	0.997 ± 0.052	1.03 ± 0.024	1.05 ± 0.063
